PubChem BioAssay AID1159580 (chemical genetic matrix, 2015)
The whole screen tested about 5,500 compounds, of which about 2,000 (36%) were called active. About 18% were inconclusive and are not listed. Rule as the data show it: active = normalized growth mostly below about 0.91 (no sharp cut-off); inconclusive = no clear call, values can overlap the other calls; inactive = mostly above about 0.92. This is one part of the list.

Assay: chemical genetic growth profiling, strain panel (AID 1159580);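 also: tested at 20 µM; growth read once vehicle control cultures reached saturation at 30 °C; 1 = growth at the plate median or of vehicle wells; lower values mean less growth of the strain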
Conditions: growth OD

Measured: normalized growth

CN(C(=O)CN(CCO)CC(=O)N(C)C(C)(C)Cc1ccccc1)C(C)(C)Cc1ccccc1
inactive: S. cerevisiae deletion strains, locus YJR066W, strain TOR1, hits give low values 0.977 | S. cerevisiae deletion strains, locus YJR075W, strain HOC1, hits give low values 0.979 | S. cerevisiae deletion strains, locus YKL009W, strain mrt4, hits give low values 0.965 | S. cerevisiae deletion strains, locus YKL068W, hits give low values 0.979 | S. cerevisiae deletion strains, locus YKL085W, strain MDH1 (second series), hits give low values 0.971 | S. cerevisiae deletion strains, locus YKL085W, strain MDH1, hits give low values 0.971 | S. cerevisiae deletion strains, locus YKL160W, strain elf1, hits give low values 1.01 | S. cerevisiae deletion strains, locus YKL190W, strain CNB1, hits give low values 0.992 | S. cerevisiae deletion strains, locus YKR001C, strain vps1, hits give low values 0.998 | S. cerevisiae deletion strains, locus YKR026C, strain gcn3, hits give low values 1.02 | S. cerevisiae deletion strains, locus YKR091W, strain srl3, hits give low values 0.999 | S. cerevisiae deletion strains, locus YLL001W, strain dnm1, hits give low values 1.02 | S. cerevisiae deletion strains, locus YLL026W, hits give low values 1.02 | S. cerevisiae deletion strains, locus YLL041C, strain sdh2, hits give low values 1.01 | S. cerevisiae deletion strains, locus YLR027C, strain aat2, hits give low values 1.02 | S. cerevisiae deletion strains, locus YLR039C, strain RIC1, hits give low values 1.03 | S. cerevisiae deletion strains, locus YLR058C, strain SHM2, hits give low values 0.997 | S. cerevisiae deletion strains, locus YLR102C, strain apc9, hits give low values 0.986 | S. cerevisiae deletion strains, locus YLR113W, strain HOG1, hits give low values 0.987 | S. cerevisiae deletion strains, locus YLR221C, strain rsa3, hits give low values 0.993 | S. cerevisiae deletion strains, locus YLR258W, strain gsy2, hits give low values 1 | S. cerevisiae deletion strains, locus YLR262C, strain YPT6 (second series), hits give low values 1.03 | S. cerevisiae deletion strains, locus YLR262C, strain YPT6, hits give low values 1.02 | S. cerevisiae deletion strains, locus YLR268W, strain sec22, hits give low values 0.962 | S. cerevisiae deletion strains, locus YLR320W, strain mms22, hits give low values 0.99 | S. cerevisiae deletion strains, locus YLR330W, strain CHS5, hits give low values 0.984 | S. cerevisiae deletion strains, locus YLR342W, strain FKS1 (second series), hits give low values 0.985 | S. cerevisiae deletion strains, locus YLR342W, strain FKS1, hits give low values 1.01 | S. cerevisiae deletion strains, locus YLR357W, strain rsc2, hits give low values 1.01 | S. cerevisiae deletion strains, locus YLR370C, strain arc18, hits give low values 1.02 | S. cerevisiae deletion strains, locus YLR371W, strain rom2, hits give low values 0.978 | S. cerevisiae deletion strains, locus YLR384C, strain iki3, hits give low values 1.01 | S. cerevisiae deletion strains, locus YLR418C, strain cdc73, hits give low values 0.989 | S. cerevisiae deletion strains, locus YML016C, strain PPZ1, hits give low values 0.994 | S. cerevisiae deletion strains, locus YML032C, strain rad52, hits give low values 0.98 | S. cerevisiae deletion strains, locus YML120C, strain ndi1, hits give low values 1.02 | S. cerevisiae deletion strains, locus YML124C, strain tub3, hits give low values 0.989 | S. cerevisiae deletion strains, locus YMR058W, strain fet3, hits give low values 1.02 | S. cerevisiae deletion strains, locus YMR078C, strain ctf18, hits give low values 0.974 | S. cerevisiae deletion strains, locus YMR125W, strain sto1, hits give low values 1.02 | S. cerevisiae deletion strains, locus YMR129W, hits give low values 1.01 | S. cerevisiae deletion strains, locus YMR205C, strain PFK2, hits give low values 1 | S. cerevisiae deletion strains, locus YMR223W, strain ubp8, hits give low values 0.97 | S. cerevisiae deletion strains, locus YMR231W, strain pep5, hits give low values 1.01 | S. cerevisiae deletion strains, locus YMR263W, strain SAP30, hits give low values 0.995 | S. cerevisiae deletion strains, locus YMR307W, strain GAS1, hits give low values 0.835 | S. cerevisiae deletion strains, locus YNL067W, strain RPL9B, hits give low values 0.994 | S. cerevisiae deletion strains, locus YNL071W, strain lat1, hits give low values 1.01 | S. cerevisiae deletion strains, locus YNL153C, strain GIM3, hits give low values 1.03 | S. cerevisiae deletion strains, locus YNL183C, strain NPR1, hits give low values 0.944 | S. cerevisiae deletion strains, locus YNL209W, strain ssb2, hits give low values 1.01 | S. cerevisiae deletion strains, locus YNL233W, strain BNI4, hits give low values 0.987 | S. cerevisiae deletion strains, locus YNL248C, strain rpa49, hits give low values 1 | S. cerevisiae deletion strains, locus YNL250W, strain rad50, hits give low values 0.996 | S. cerevisiae deletion strains, locus YNL271C, strain bni1, hits give low values 0.982 | S. cerevisiae deletion strains, locus YNL298W, strain CLA4, hits give low values 0.983 | S. cerevisiae deletion strains, locus YNL307C, strain MCK1, hits give low values 0.99 | S. cerevisiae deletion strains, locus YNL322C, strain KRE1 (second series), hits give low values 1.01 | S. cerevisiae deletion strains, locus YNR049C, strain mso1, hits give low values 1.02 | S. cerevisiae deletion strains, locus YNR052C, strain pop2, hits give low values 0.972 | S. cerevisiae deletion strains, locus YOL006C, strain TOP1, hits give low values 1.05 | S. cerevisiae deletion strains, locus YOL012C, strain htz1 0.857 | S. cerevisiae deletion strains, locus YOL147C, strain pex11, hits give low values 0.987 | S. cerevisiae deletion strains, locus YOR001W, strain rrp6, hits give low values 0.992 | S. cerevisiae deletion strains, locus YOR061W, strain CKA2, hits give low values 0.992 | S. cerevisiae deletion strains, locus YOR069W, strain VPS5, hits give low values 0.991 | S. cerevisiae deletion strains, locus YOR070C, strain gyp1, hits give low values 1.02 | S. cerevisiae deletion strains, locus YOR080W, strain dia2, hits give low values 1.01 | S. cerevisiae deletion strains, locus YOR083W, strain WHI5, hits give low values 1 | S. cerevisiae deletion strains, locus YOR106W, strain vam3, hits give low values 1.02 | S. cerevisiae deletion strains, locus YOR136W, strain idh2, hits give low values 0.984 | S. cerevisiae deletion strains, locus YOR144C, strain elg1, hits give low values 0.99 | S. cerevisiae deletion strains, locus YOR184W, strain ser1, hits give low values 0.976 | S. cerevisiae deletion strains, locus YOR231W, strain MKK1, hits give low values 0.991 | S. cerevisiae deletion strains, locus YOR265W, strain rbl2, hits give low values 1.02 | S. cerevisiae deletion strains, locus YOR270C, strain vph1, hits give low values 1.09 | S. cerevisiae deletion strains, locus YOR290C, strain snf2, hits give low values 1.01 | S. cerevisiae deletion strains, locus YOR316C, strain cot1, hits give low values 0.971 | S. cerevisiae deletion strains, locus YPL051W, strain arl3, hits give low values 0.999 | S. cerevisiae deletion strains, locus YPL078C, strain atp4, hits give low values 1.01 | S. cerevisiae deletion strains, locus YPL106C, strain sse1, hits give low values 0.991 | S. cerevisiae deletion strains, locus YPL240C, strain hsp82, hits give low values 1 | S. cerevisiae deletion strains, locus YPL256C, strain CLN2, hits give low values 0.98 | S. cerevisiae deletion strains, locus YPR119W, strain clb2, hits give low values 0.974 | S. cerevisiae deletion strains, locus YPR141C, strain kar3, hits give low values 0.981 | S. cerevisiae deletion strains, locus YPR163C, strain tif3, hits give low values 0.969 | S. cerevisiae deletion strains, locus YPR167C, strain met16, hits give low values 0.969 | S. cerevisiae deletion strains, strain wtn01, hits give low values 0.985 | S. cerevisiae strains, strain wild type, hits give low values 0.991
